Out of some 320,000 compounds screened, about 2,100 (0.66%) were called active. Not shown: some 53% with an inconclusive outcome. The call rests on the fitted dose curve; in most records, active means well fitted inhibition curve with a large enough effect in the signal ratio, with a control signal flat (not every such curve was filed as active); inconclusive means small, poorly fitted or top-dose-only effect, or effect the other way, or a change in a side signal; inactive means flat fitted curve, though single readings scatter; the % refers to the signal ratio. The entries come from a sample that favours actives as a whole.
Potency means the concentration at half of the fitted maximal effect.

A short description of the assay: qHTS Assay for Lipid Storage Modulators in Drosophila S3 Cells.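 On cell number change: cells counted by Cell Tracker Red CMTPX staining in the red channel.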 On lipid storage change, negative = inhibition: on the % scale 0 is the no-effect control and ±100 the full control effect. To be noted: BODIPY lipid droplet fluorescence, 18-24 h, cells fed with added oleic acid; cell number change: measured here: cell count max response; series mostly up to 46.1 µM; lipid storage change, negative = inhibition: at the top concentration. In a few lines: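 Drosophila S3 cells got compounds at several concentrations plus oleic acid (400 uM solution). Laser-scanning cytometry with 488 nm excitation read lipid droplets at 500-530 nm and cells at 575-640 nm. Percent activity was relative to 20 uM Triacsin C.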
(In general: In qHTS, concentration-response curves come from the screen itself.)
Consider `COc1cc(/C=C2\C(=N)N3N=C(S(C)(=O)=O)SC3=NC2=O)ccc1OS(=O)(=O)c1ccccc1`, for which the compound was classed as inactive and the cell number change is -27%.
Turning to `O=C(CNc1ccc(Br)cc1)c1ccccc1`, the “lipid storage change, negative = inhibition” value was 1.32% (inactive) and the cell number change is -10.1%.
The matching figures for `CN(C(=O)CSc1nc2sc3c(c2c(=O)n1C)CCC3)C1CCS(=O)(=O)C1` (configuration not stated): 0.0094% (inactive) and -5.19%.
In the case of `N#CC[C@H](Cc1ccccc1)N1CC[C@@H](NC(=O)OCc2ccccc2)CCC1=O`, the “lipid storage change, negative = inhibition” value was -12.3% (inactive) and the cell number change is 8.98%.
The matching figures for `O=Cc1cccn1-c1sc2c(c1C(=O)O)CCCC2`: 0.304% (inactive) and -5.54%.
As for `O=C(NCCCNC(=O)c1ccccc1Br)c1ccccc1Br`, the “lipid storage change, negative = inhibition” value is -4.06% (inactive) and the cell number change is -12.7%.
Consider `COc1ccc(Br)cc1CN(C)C(=O)Cc1ccc(OC)c(S(=O)(=O)N2CCOCC2)c1`, for which the Potency is 10300 nM (active) and the cell number change stood at 30.1%.
Take `COc1ccc(CSc2nncn2C)cc1[N+](=O)[O-]`: the “lipid storage change, negative = inhibition” value is 18.5% (inactive) and the cell number change is -11.4%.
The matching figures for `CC1CC(C)CN(C(=O)COC(=O)c2nn(C)c(=O)c3ccccc23)C1` (configuration not stated): 29.3% (inactive) and 14.1%.
For the compound `O=C(CN1C(=O)NC2(CCCC2)C1=O)N1CCN(Cc2ccccc2)CC1`, the “lipid storage change, negative = inhibition” value was -0.737% (inactive) and the cell number change was 0.232%.
The matching figures for `CCCn1c(=O)[nH]c(=O)c2c1nc(-c1ccccc1OC(F)F)n2CCOC`: 14.4% (inactive) and 1.56%.
As to `O=C(NCC1CCN(C(=O)c2ccc([N+](=O)[O-])cc2)CC1)C(=O)Nc1ccccc1`, the call was inactive and the cell number change turned out to be -0.701%.
Consider `Cc1cc(C)cc(C(=O)N2CCC3(CC2)NCCc2[nH]cnc23)c1`, for which the “lipid storage change, negative = inhibition” value was -13.7% (inactive).
On to `CN(C(=O)c1ccc(Cl)c(S(=O)(=O)N2CCOCC2)c1)c1ccccc1C(=O)O`, for which the Potency is 820 nM (active) and the cell number change is -5.89%.
Regarding `COc1ccc([C@@H]2C[C@@H](c3ccccc3)Oc3cc(OC)c(OC)c(OC)c32)cc1`, the “lipid storage change, negative = inhibition” value is -12.6% (inactive) and the cell number change was -1.66%.
The matching figures for `Cc1ccc(S(=O)(=O)N2CCc3c2cc([N+](=O)[O-])cc3[N+](=O)[O-])cc1`: 9.86% (inactive) and 25.6%.
On to `COc1ccc(C(c2sc3nc(C)nn3c2O)N2CCc3ccccc3C2)cc1` (configuration not stated), for which the compound was classed as inactive.
`COc1ccc(C(=O)O)cc1S(=O)(=O)N1CCN(c2ccccn2)CC1`: the Potency was 820 nM (active) and the cell number change was determined as 2.78%.
As to `Cc1ccccc1-c1nnc(SCC(=O)N2CCCC2)o1`, the compound was classed as inactive and the cell number change turned out to be 9.17%.
Turning to `COc1cc(/C=C/C(=O)N2CCN(c3ccccn3)CC2)cc(OC)c1OC`, the Potency was 16400 nM (active) and the cell number change is -26.3%.
Regarding `CN(C)C(=O)N1CCCC(C(=O)NCc2ccccc2)C1` (configuration not stated), the “lipid storage change, negative = inhibition” value is -5.36% (inactive) and the cell number change was -23.4%.
As for `Cc1csc(Sc2ccc([N+](=O)[O-])cc2C(=O)OCC(=O)NC(=O)NC(C)(C)C)n1`, the outcome was inactive.
For the compound `CCOC(=O)C1=C(C)N(C)C(=O)NC1c1cccc(O)c1` (configuration not stated), the compound was called inactive.
On to `Cn1c(C(=O)NCC2CCCO2)cc2oc3ccccc3c21` (configuration not stated), for which the Potency was 580 nM (active) and the cell number change is -14.1%.
As for `Cc1c(C)c2c(OCC(=O)NCc3ccco3)cc3c(c2oc1=O)CCC(C)(C)O3`, the “lipid storage change, negative = inhibition” value was 22.1% (inactive) and the cell number change was found to be 6.15%.
Turning to `CCOC(=O)COc1ccc2c(c1)c(C(C)=O)c(C)n2-c1ccc(OC)cc1`, the “lipid storage change, negative = inhibition” value is 9.72% (inactive).
